Source: PubChem (National Center for Advancing Translational Sciences (NCATS))
Shown are actives, neighbours in structure and some others; about 2.4% of the full set was active somewhere.
TDP1 inh – blocks human tyrosyl-DNA phosphodiesterase 1. recombinant TDP1, AlphaScreen DNA substrate cleavage. Q9NUW8. actives 0.28% (n = 350,000). Potency, µM (top dose mostly 130 µM), actives largely listed as inhibitors; further: nearly all actives have a fitted effect of over 40% in size
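Here, a 5' biotin and 3' phosphotyrosine-FITC DNA oligonucleotide reports Tdp1 activity: intact substrate bridges AlphaScreen beads, while cleavage leaves a 3' phosphate and drops signal. All incubations at room temperature.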
Pol kappa inh – inhibitors of human DNA polymerase kappa | AID 588579 | Potency, µM (doses to about 107 µM), actives largely listed as inhibitors | Q9UBT6 | purified Pol kappa, fluorescent DNA synthesis assay, 10 min | actives 0.53% (n = 400,000)
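First, compounds were pin-transferred onto 10 nM Pol kappa. After 15 min at room temperature, substrate was added to 50 nM final. Fluorescence was then measured kinetically at 0 and 10 min.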
Pol eta inh-1 – inhibitors of human DNA polymerase eta; Q9Y253; recombinant Pol eta, fluorescent DNA replication assay; Potency, µM (titrated, usually from 114 µM), hits mostly inhibitors; actives 1.2% (n = 390,000)
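Pol eta (10 nM) was preincubated with compounds for 15 min at room temperature, after which fluorescent replication substrate (50 nM final) was added to start the reaction. Fluorescence was read kinetically at 0 and 10 min.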
Pol iota inh – inhibitors of human DNA polymerase iota; Q9UNA4; Pol iota fluorescent replication assay, 10 min; Potency, µM (series often up to 115 µM), actives largely listed as inhibitors; actives 1% (n = 390,000); AID 588590
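Pol iota at 10 nM preincubated 15 min with compounds at room temperature; reaction started with fluorescent substrate, 50 nM final. Fluorescence read kinetically at 0 and 10 min; buffer-only wells as negative control.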
POLB inh – DNA polymerase beta (human) inhibition | Potency, µM (series often up to 114 µM), actives largely listed as inhibitors | Pol beta primer extension/strand displacement, fluorescence kinetic | AID 485314 | actives 1.3% (n = 340,000)
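Reaction started by 50 nM substrate onto compound-treated Pol beta (10 nM, 15 min preincubation, room temperature); plates read at 0 min and 10 min. Normalized concentration-effect data fitted by four-parameter Hill equation.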
Pol eta inh-2 – confirmation of human DNA polymerase eta inhibitors; shares compounds with Pol eta inh-1; Pol eta primer extension, TAMRA/BHQ fluorescence, 10 min; Potency, µM, actives largely listed as inhibitors; actives 64% (n = 2,600); AID 720502
Of the large screens only hits and unclear results are named; the others gave an inactive call (follow-up assays come after a bar, where shown). The call rests on the fitted dose curve; in most records, active means well fitted curve in the direction sought with a large enough effect; inconclusive means small, poorly fitted or top-dose-only effect, or another doubt; inactive means no such curve, though single readings can be large; an effect the other way counts as inactive or inconclusive.

Cc1nn(-c2ccc(N3CCCCC3)nn2)c(C)c1CCC(=O)NCc1ccc(OC(C)C)cc1	none
O=[N+]([O-])c1ccc(C=NNC(=S)Nc2ccc(F)cc2)cc1	none (no result: TDP1 inh, POLB inh)
NS(=O)(=O)c1ccc(NC(=O)CSc2nnc(NC3CC3)s2)cc1	TDP1 inh 14.1µM, Pol kappa inh inconclusive, Pol eta inh-1 20µM, Pol iota inh 39.8µM (no result: POLB inh) | Pol eta inh-2 67.5
CNC(=O)c1ccc(CSc2nc3ccncc3n2Cc2ccc(C)cc2)cc1	none
COC(=O)C(N)Cc1ccc(O)cc1 (stereo not drawn)	none
Cc1cc(C)cc(NC(=O)Cn2nnc(C(=O)NCCc3ccccc3)c2N)c1	Pol iota inh inconclusive, POLB inh inconclusive
N=C1/C(=C\c2coc3ccccc3c2=O)C(=O)N=C2SC=CN12	Pol kappa inh inconclusive, Pol eta inh-1 39.8µM, POLB inh inconclusive (no result: TDP1 inh) | Pol eta inh-2 inconclusive
CCc1ccc(NC(=O)CN2C(=O)C(c3ccc(Cl)cc3)=NC23CCCCC3)cc1	none (no result: Pol eta inh-1)
